# In PubChem BioAssay:
# Calls of active or inactive are those of the source.
# Columns and labels:
# [1] = test system: Plasmodium falciparum Sir2 (PF13_0152, Sir2A); test: Plasmodium falciparum Sir2A binding compounds – biochemical, small-molecule microarray, 635 nm fluorescence, primary screen (AID 1098); conditions: fluorescence 635 nm, higher = more signal;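 also: score merges spot fluorescence intensity with its signal-to-noise ratio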
# [2] = probe aDKK1 binding to arrayed compounds – biochemical, biotinylated probe, 635/667 nm fluorescence, primary screen (AID 1099); conditions: small-molecule microarray, higher = more signal;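 also: score merges 667nm spot fluorescence with signal to noise across triplicate slides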
# [3] = probe aCHRDL2 binding to arrayed compounds – biochemical, biotinylated probe, 635/667 nm fluorescence, primary screen (AID 1100); conditions: small-molecule microarray, higher = more signal
# [4] = change in splice reporter luminescence, either direction, cell-based, HEK293, spliceosome inhibition project, primary screen (AID 1101); conditions: HEK293 splicing luciferase reporter, 24 h, higher = more signal, called active from +8 up or from −8 down;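 also: HEK293 cells carrying a splicing-competent luciferase reporter gene; test concentration not given here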
# [5] = target: Fibroblast growth factor 10 (Homo sapiens) (UniProt O15520); test: compounds binding fibroblast growth factor 10 – biochemical, small-molecule microarray, 635 nm fluorescence, primary screen (AID 1102); conditions: FGF10 binding, fluorescence 635 nm, higher = more signal
# [6] = test system: glycogen synthase kinase-3 (GSK3A per assay name; protocol says GSK3B); test: compounds binding glycogen synthase kinase-3 – biochemical, small-molecule microarray, 635 nm fluorescence, GSK3A, primary screen (AID 1103); conditions: fluorescence 635 nm, higher = more signal; also: the record names both GSK3A and GSK3B
# [7] = target: Epidermal growth factor receptor (Homo sapiens) (UniProt P00533); test: compounds binding epidermal growth factor receptor – biochemical, small-molecule microarray, 635 nm fluorescence, primary screen (AID 1104); conditions: EGFR binding, higher = more signal;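 also: score merges 667 nm emission intensity with spot signal to noise over triplicate slides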
# [8] = target: Follistatin-related protein 3 (Homo sapiens) (UniProt O95633); test: compounds binding follistatin-related protein 3 – biochemical, small-molecule microarray, 635 nm fluorescence, primary screen (AID 1105); conditions: FSTL3 binding, higher = more signal;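 also: score merges emission near 667 nm and signal to noise per printed spot across three slides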
# [9] = target: Dickkopf-related protein 1 (Homo sapiens) (UniProt O94907); test: small molecules binding DKK1 protein – biochemical, small-molecule microarray, 635 nm fluorescence scan, primary screen (AID 1106); conditions: higher = more signal;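 also: score merges emission near 667 nm with signal to noise over three replicate slides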
# [10] = test system: Inhibin beta A chain (activin A); test: small molecules binding activin A – biochemical, small-molecule microarray, 635 nm fluorescence scan, primary screen (AID 1107); conditions: INHBA, higher = more signal;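 also: mouse activin A protein probed at 4.33 µg/mL on printed slides; score merges bound-protein fluorescence near 667 nm with spot signal-to-noise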
# [11] = test system: Human papillomavirus type 1a protein E7 (residues 44-93); test: small molecules binding HPV E7 44-93 – biochemical, small-molecule microarray, residues 44-93, 635 nm fluorescence, primary screen (AID 1108); conditions: fluorescence 635 nm, higher = more signal;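 also: E7 fragment applied at 1 µg/mL in TBST for 1 h at 4 C; score combines spot fluorescence with its signal to noise ratio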
# [12] = hepatitis C replication reporter changes, two-sided – Huh7 cells, luciferase reporter, HCV replication inhibitor project, primary screen (AID 1109); conditions: Huh7 HCV replicon luciferase reporter, 48 h; higher = more signal;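 also: huh7 hepatoma cells harbouring a luciferase neomycin HCV replicon reporter; luciferase luminescence as measure of HCV replicon replication; test concentration not given here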
# [13] = target: Left-right determination factor 2 (Homo sapiens) (UniProt O00292); test: small molecules binding LEFTY2 protein – biochemical, small-molecule microarray, 635 nm fluorescence scan, primary screen (AID 1110); conditions: higher = more signal
# [14] = target: Calmodulin-1 (Homo sapiens) (UniProt P0DP23); test: small molecules binding calmodulin-1 with EGTA – biochemical, small-molecule microarray, Cy5-labelled CALM1, profiling panel (AID 1111); conditions: Cy5-CALM1 binding fluorescence, higher = more signal;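 also: labelled calmodulin applied in Tris saline Tween buffer holding calcium plus EGTA and DTT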
# [15] = target: Calmodulin-1 (Homo sapiens) (UniProt P0DP23); test: small molecules binding Ca-loaded calmodulin-1 – biochemical, small-molecule microarray, Cy5-labelled CALM1, plus calcium, artefact control for SMM control-protein annotation, profiling panel (AID 1112); conditions: Cy5-CALM1 binding fluorescence, higher = more signal;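 also: score merges spot fluorescence with signal to noise from triplicate slides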
# [16] = probe aWnt5a binding to arrayed compounds – biochemical, biotinylated probe, 635/667 nm fluorescence, primary screen (AID 1113); conditions: small-molecule microarray, higher = more signal;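 also: score merges 667 nm fluorescence intensity with signal-to-noise per printed feature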
# [17] = probe aShh binding to arrayed compounds – biochemical, biotinylated probe, 635/667 nm fluorescence, primary screen (AID 1114); conditions: small-molecule microarray, higher = more signal;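 also: probe is biotin-labelled aShh protein from a stem cell growth factor screen; measures binding of labelled protein to compounds printed on the slide; score merges feature fluorescence at 667 nm with signal-to-noise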
# [18] = probe aNog binding to arrayed compounds – biochemical, biotinylated probe, 635/667 nm fluorescence, primary screen (AID 1115); conditions: small-molecule microarray, higher = more signal;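 also: probe is biotinylated aNog protein used at 0.15 µg/mL for 1 h at 4 C; z-score combines 667 nm fluorescence of each spot with its signal to noise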
# [19] = target: Torsin-1A-interacting protein 1 (Homo sapiens) (UniProt Q5JTV8); test: compound microarray binding of lysate hLAP1 – cell lysate, small-molecule microarray, COS7 lysate, 635/667 nm fluorescence, primary screen (AID 1116); conditions: 635 nm fluorescence, higher = more signal
# [20] = target: Alpha-bungarotoxin (Bungarus multicinctus) (UniProt P60615); test: compounds binding labelled alpha-BTX control protein – biochemical, small-molecule microarray, Alexa647 label, 635/667 nm fluorescence, artefact control for SMM control protein annotation, profiling panel (AID 1117); conditions: alpha-BTX-A647 binding fluorescence, higher = more signal
# Sequence of Alpha-bungarotoxin (Bungarus multicinctus) (P60615 whole entry, looked up): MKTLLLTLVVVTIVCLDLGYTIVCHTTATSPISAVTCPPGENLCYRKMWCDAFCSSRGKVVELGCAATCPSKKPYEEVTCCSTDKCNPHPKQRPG
# Sequence of Fibroblast growth factor 10 (Homo sapiens) (O15520 whole entry, looked up): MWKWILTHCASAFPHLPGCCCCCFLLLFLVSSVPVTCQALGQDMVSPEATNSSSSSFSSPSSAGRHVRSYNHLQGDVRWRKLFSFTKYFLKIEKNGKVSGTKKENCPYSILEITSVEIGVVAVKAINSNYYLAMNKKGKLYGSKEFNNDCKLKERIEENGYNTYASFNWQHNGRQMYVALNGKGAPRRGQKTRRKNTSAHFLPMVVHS
# Sequence of Torsin-1A-interacting protein 1 (Homo sapiens) (Q5JTV8 whole entry, looked up): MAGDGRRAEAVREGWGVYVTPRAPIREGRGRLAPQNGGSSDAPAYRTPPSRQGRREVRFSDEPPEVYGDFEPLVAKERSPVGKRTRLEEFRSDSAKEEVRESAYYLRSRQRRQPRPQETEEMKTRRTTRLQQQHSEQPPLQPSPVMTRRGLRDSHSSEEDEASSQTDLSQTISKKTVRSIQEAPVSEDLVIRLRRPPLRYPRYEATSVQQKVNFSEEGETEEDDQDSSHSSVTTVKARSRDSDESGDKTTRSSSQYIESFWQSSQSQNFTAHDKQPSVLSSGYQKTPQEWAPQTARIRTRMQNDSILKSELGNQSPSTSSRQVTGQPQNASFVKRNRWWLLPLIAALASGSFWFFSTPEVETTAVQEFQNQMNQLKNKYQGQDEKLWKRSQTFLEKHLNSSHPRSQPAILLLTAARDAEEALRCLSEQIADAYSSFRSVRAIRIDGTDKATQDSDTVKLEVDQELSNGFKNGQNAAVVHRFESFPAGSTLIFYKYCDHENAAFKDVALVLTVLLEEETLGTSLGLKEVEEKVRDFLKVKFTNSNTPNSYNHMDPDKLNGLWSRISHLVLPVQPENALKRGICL
# Sequence of Left-right determination factor 2 (Homo sapiens) (O00292 whole entry, looked up): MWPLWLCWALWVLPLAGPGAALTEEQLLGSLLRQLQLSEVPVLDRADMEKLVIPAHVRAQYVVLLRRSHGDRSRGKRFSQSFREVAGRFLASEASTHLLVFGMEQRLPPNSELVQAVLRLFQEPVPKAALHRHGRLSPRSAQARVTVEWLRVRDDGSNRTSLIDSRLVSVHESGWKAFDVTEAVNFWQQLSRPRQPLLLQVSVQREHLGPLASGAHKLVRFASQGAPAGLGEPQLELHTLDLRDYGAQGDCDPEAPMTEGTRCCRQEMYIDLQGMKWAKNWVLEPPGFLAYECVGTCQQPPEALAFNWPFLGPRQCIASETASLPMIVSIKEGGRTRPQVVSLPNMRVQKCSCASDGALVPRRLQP
# Sequence of Follistatin-related protein 3 (Homo sapiens) (O95633 whole entry, looked up): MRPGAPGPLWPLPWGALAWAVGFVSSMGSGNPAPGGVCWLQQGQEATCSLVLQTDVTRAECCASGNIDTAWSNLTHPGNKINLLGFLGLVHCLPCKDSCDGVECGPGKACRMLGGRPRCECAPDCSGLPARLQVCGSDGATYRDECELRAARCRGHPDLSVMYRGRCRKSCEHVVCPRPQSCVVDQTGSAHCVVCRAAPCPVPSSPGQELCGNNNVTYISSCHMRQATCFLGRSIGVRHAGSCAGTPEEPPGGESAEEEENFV
# Sequence of Dickkopf-related protein 1 (Homo sapiens) (O94907 whole entry, looked up): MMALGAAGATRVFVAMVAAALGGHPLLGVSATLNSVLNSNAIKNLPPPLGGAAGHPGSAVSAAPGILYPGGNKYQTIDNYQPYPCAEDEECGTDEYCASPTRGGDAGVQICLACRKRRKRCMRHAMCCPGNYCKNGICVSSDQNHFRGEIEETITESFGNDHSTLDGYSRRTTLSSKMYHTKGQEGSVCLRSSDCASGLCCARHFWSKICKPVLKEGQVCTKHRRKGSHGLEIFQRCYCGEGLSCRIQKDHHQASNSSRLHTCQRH
# Sequence of Epidermal growth factor receptor (Homo sapiens) (P00533 whole entry, looked up): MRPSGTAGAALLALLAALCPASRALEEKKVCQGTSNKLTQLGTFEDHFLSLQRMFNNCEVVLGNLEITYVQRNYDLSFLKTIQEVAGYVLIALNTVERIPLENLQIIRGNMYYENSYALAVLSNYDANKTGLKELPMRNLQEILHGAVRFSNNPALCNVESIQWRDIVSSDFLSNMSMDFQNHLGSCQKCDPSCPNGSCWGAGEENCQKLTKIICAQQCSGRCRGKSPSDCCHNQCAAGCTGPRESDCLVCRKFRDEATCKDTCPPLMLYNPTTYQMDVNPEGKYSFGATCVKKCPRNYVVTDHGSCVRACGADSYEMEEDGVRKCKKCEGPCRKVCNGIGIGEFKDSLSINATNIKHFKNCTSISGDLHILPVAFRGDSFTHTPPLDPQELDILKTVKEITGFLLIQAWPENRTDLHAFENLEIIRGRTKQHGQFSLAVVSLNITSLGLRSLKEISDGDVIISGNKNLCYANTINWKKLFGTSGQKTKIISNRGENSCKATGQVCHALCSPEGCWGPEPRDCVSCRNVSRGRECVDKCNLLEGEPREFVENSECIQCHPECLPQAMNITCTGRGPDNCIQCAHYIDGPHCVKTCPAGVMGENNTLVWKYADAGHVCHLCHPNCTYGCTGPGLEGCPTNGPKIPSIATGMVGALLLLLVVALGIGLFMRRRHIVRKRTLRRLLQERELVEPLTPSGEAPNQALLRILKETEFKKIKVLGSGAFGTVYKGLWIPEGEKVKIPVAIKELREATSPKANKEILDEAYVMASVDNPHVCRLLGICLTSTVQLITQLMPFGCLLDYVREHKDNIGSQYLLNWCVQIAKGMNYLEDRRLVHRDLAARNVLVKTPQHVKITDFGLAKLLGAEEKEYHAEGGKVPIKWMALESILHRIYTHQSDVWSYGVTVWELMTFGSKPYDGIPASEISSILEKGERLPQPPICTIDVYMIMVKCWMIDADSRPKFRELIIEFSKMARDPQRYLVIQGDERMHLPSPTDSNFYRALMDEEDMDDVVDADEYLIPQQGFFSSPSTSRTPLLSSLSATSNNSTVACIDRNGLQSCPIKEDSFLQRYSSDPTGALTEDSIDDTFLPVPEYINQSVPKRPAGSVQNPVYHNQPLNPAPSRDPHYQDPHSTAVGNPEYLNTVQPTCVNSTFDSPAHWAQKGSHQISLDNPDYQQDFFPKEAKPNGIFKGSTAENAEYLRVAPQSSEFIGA
Compound,composite z-score [1],composite z-score [2],composite z-score [3],z-score [4],composite z-score [5],composite z-score [6],composite z-score [7],composite z-score [8],composite z-score [9],composite z-score [10],composite z-score [11],z-score [12],composite z-score [13],composite z-score [14],composite z-score [15],composite z-score [16],composite z-score [17],composite z-score [18],composite z-score [19],composite z-score [20]
COc1cc(CO)cc(I)c1O[C@H]1C=C(C(=O)NCCO)C[C@@H](N(CCN2CCOCC2)C(=O)C2CCOC2)[C@@H]1O (stereo not given in full),0.505,-0.424,-0.544,-0.145 (inactive),1.29,0.437,-0.0432,0.742,0.507,-0.584,-0.923,-0.282,0.897,-0.0002,-0.543,-0.247,0.0639,-0.281,0.085,0.0392
C=CCNC(=O)[C@H]1[C@@H]2C(=O)O[C@@H](c3ccccc3)[C@@H](c3ccccc3)N2[C@@H](c2ccccc2OCCO)[C@]12C(=O)Nc1ccc(C#CC3=CCCCC3)cc12,1.28,-0.22,0.317,-2.23 (inactive),1.27,1.3,0.48,1.24,0.646,1.17,1.12,-3.52,0.531,0.904,-0.321,-0.1,0.0588,0.163,0.358,0.99
O=C1NC(=O)C2C1C=CC(C(O)c1cccc3ccccc13)N2Nc1ccccn1 (stereo not given),0.621,0.103,0.15,1.03 (inactive),0.522,0.233,0.688,0.857,0.31,0.924,0.355,0.496,0.326,-0.168,-0.477,-0.034,0.401,0.116,0.594,0.307
C=C(COC)/C(=C/C[C@@H](OC(C)=O)c1ccc(OCCO)cc1)c1cc(C(=O)OC)ccc1OC,1.22,0.455,-0.103,0.585 (inactive),1.54,0.794,0.265,1.27,0.43,0.884,1.35,-1.51,0.417,-0.107,-0.878,0.0618,0.23,-0.354,0.864,0.472
O=C1O[C@H](c2ccccc2)[C@H](c2ccccc2)N2[C@H]1[C@@H](C(=O)NC[C@H](O)c1ccccc1)[C@]1(C(=O)Nc3ccccc31)[C@H]2c1ccc(OCCO)cc1,0.884,0.569,0.672,0.985 (inactive),0.745,1.23,-0.0151,0.464,0.289,0.286,1.38,-2.05,0.119,0.475,0.245,-0.0882,-0.167,0.0821,1.5,1.33
C[N+](C)(C)CCCC[C@@H]1NC(=O)[C@@H]2C[C@H](C(=O)NCCCCCN)[C@H](c3cccc(OCCO)c3)N2C1=O,1.07,0.0277,0.356,-0.657 (inactive),1.12,1.3,-0.167,-0.144,-0.17,-0.68,1.32,-0.0028,-0.202,1.7,1.12,-0.289,-0.256,0.422,0.987,0.932
O=C1C2C=CC(C(O)C3CCCCC3)N(Nc3ccc([N+](=O)[O-])cc3)C2C(=O)N1c1ccccc1 (stereo not given),1.26,-0.236,0.783,-1.04 (inactive),-0.901,1.31,-1.54,-0.677,-1.49,-1.28,1.37,-0.057,-1.4,1.16,0.164,-0.0944,-0.0035,0.283,0.721,1.96
COCCCN1C(=O)[C@@]2(c3ccc([N+](=O)[O-])cc3)CC(=O)N(C3CCCCC3)[C@@H]2c2ccc(CO)cc21,0.555,-0.24,-0.319,-0.237 (inactive),0.301,0.237,-0.0732,0.593,0.3,0.717,0.215,-1.4,0.289,-0.463,-1.17,-0.096,-0.223,0.439,0.0951,0.467
CCOC(=O)C=Cc1cc([N+](=O)[O-])ccc1O,-0.551,-0.14,-0.134,-1.72 (inactive),-0.395,-0.398,-0.899,-0.971,-0.693,-0.855,0.0311,-1.47,-0.609,-0.211,-0.5,-0.124,0.173,-0.377,0.106,-0.234
CN1C(=O)C2C=CC(C(O)c3ccccc3)N(Nc3ccccc3)C2C1=O (stereo not given),1.54,0.754,1.13,1.03 (inactive),-0.678,-0.415,-1.32,-0.674,-1.22,0.918,-0.265,0.773,-1.52,0.253,-0.143,-0.0758,-0.0813,-0.448,-0.454,0.201
